Experiment [1] in a line: qHTS assay to identify small molecule antagonists of the constitutive androstane receptor (CAR) signaling pathway - cell viability counter screen (AID 1224837). Also: nearly all actives have a fitted effect of over 45% in size. Summed up: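 Counter screen run in HepG2-CYP2B6-hCAR cells: 4 hr settle, compound titration (15 concentrations) with 50 nM CITCO, 23 hr at 37 C/5% CO2, CellTiter-Fluor fluorescence.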
Experiment [2] addresses Nuclear receptor subfamily 1 group I member 3 (Homo sapiens) (UniProt Q14994). Put plainly: qHTS assay to identify small molecule antagonists of the constitutive androstane receptor (CAR) signaling pathway (AID 1224838). Also: nearly all actives have a fitted effect of over 40% in size. The method in brief: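 Cell line: HepG2 double-stable for hCAR and CYP2B6-2.2kb reporter. Agonist: CITCO, 50 nM final. Compounds: 15 concentrations, 24 h, 37 C. Detection: ONE-Glo luminescence.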

For experiment [3] the target is unchanged. Put plainly: qHTS assay to identify small molecule agonists of the constitutive androstane receptor (CAR) signaling pathway (AID 1224839). Also: nearly all actives have a fitted effect of over 15% in size. Also: potency is read from the fitted curve at half-maximal effect. Summed up: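 HepG2 cells stably expressing hCAR and a CYP2B6-2.2kb luciferase reporter were treated with compounds at 15 concentrations plus 0.75 uM PK11195 (final) for 24 h at 37 C; luminescence was read after ONE-Glo addition.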

Experiment [4] can be described thus: qHTS assay to identify small molecule antagonists of the estrogen related receptor signaling pathway with the pleiotropic PPARgamma coactivator (PGC) from Tox21 10K library - cell viability counter screen (AID 1224840; active = well fitted cell-killing curve with a large enough effect in the repeat runs, not every such curve was filed as active; also: nearly all actives have a fitted effect of over 40% in size). The method in brief:
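Following seeding of 2,000 PGC/ERR cells/well and 6 hours' incubation, test compounds were delivered in DMSO. The plates then sat 17.5 hours at 37 C before a fluorogenic live-cell protease reagent (CellTiter-Fluor) was read after 30 min.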

Experiment [5] is described as follows: qHTS assay to identify small molecule antagonists of the estrogen related receptor signaling pathway with the pleiotropic PPARgamma coactivator (PGC) from Tox21 10K library (AID 1224841; call rule not given here; also: actives are mostly falling curves and most rising ones were filed inactive; nearly all actives have a fitted effect of over 50% in size). The method in brief: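 qHTS antagonist format: PGC/ERR cells, 2k/well, compound in DMSO by pin transfer after 6 h attachment, 18 h treatment at 37 C, One-Glo luminescence read at 30 min.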

The nature of experiment [6]: qHTS assay to identify small molecule agonists of the estrogen related receptor signaling pathway with the pleiotropic PPARgamma coactivator (PGC) from Tox21 10K library (AID 1224842). Also: nearly all actives have a fitted effect of over 15% in size. The method in brief:
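PGC/ERR reporter cell line, 2,000 cells per well, incubated 6 h at 37 C before 23 nL compound in DMSO was added. After 18 h at 37 C, One-Glo luminescence read following 30 min at room temperature.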

The target in experiment [7] is Thyrotropin receptor (Homo sapiens) (UniProt P16473). Put plainly: qHTS assay to identify small molecule agonists of the thyroid stimulating hormone receptor (TSHR) signaling pathway (AID 1224843; calls by dose curve; also: nearly all actives have a fitted effect of over 45% in size). Summed up: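 Steps: seed 800 TSHR-HEK293 cells per well; add test compound and hold 30 min at ambient temperature; dispense cAMP-d2 then anti-cAMP cryptate; incubate 1 h at ambient; measure fluorescence intensity.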
Chain of Thyrotropin receptor (Homo sapiens) (P16473 whole entry, looked up): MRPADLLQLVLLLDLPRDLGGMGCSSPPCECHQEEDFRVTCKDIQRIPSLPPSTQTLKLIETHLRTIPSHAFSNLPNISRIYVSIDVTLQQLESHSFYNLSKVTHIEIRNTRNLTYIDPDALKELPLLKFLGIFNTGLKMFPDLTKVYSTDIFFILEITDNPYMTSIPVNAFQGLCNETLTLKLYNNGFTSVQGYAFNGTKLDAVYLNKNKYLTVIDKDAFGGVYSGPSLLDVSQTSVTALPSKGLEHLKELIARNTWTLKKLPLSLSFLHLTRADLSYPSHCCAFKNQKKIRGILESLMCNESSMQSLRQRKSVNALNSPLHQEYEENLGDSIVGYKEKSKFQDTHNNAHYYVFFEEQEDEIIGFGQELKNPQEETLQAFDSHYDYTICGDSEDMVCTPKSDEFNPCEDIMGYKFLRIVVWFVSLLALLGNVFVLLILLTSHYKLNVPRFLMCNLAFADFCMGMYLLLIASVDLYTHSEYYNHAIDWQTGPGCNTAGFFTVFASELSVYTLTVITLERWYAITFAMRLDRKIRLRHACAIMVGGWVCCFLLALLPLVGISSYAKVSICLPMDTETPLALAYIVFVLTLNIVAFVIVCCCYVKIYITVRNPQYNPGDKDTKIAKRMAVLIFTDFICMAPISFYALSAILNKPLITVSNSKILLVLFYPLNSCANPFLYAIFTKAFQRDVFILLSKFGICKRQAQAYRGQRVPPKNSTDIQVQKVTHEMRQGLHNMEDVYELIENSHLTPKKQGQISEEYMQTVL

A short description of experiment [8]: qHTS assay to identify small molecule agonists of the hypoxia (HIF-1) signaling pathway - cell viability counter screen (AID 1224844; calls by dose curve; also: nearly all actives have a fitted effect of over 50% in size). Summed up:
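Cells (HRE-bla ME-180, 2,000 per well) sat 5 hrs at 37C, got compound for 17 hrs, were read for CCF4-AM FRET, and were finally lysed with CellTiter-Glo for a 30 min room-temperature luminescence read.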

Experiment [9] in a line: qHTS assay to identify small molecule agonists of H2AX (AID 1224845; active = well fitted activation curve with a large enough effect in the signal ratio in the repeat runs, not every such curve was filed as active; the % refers to the signal ratio). Summed up: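 Wild-type CHO-K1 cells, plated overnight, exposed 3hr at 37C to 15 concentrations (0.76% DMSO final). Lysed, then HTRF anti-pH2AX (S139) cryptate and anti-H2AX-d2 antibodies, 24 hr room temperature; 665/620 nm emission read.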
Experiment [10] can be described thus: qHTS assay to identify small molecule agonists of the hypoxia (HIF-1) signaling pathway (AID 1224846; active = well fitted activation curve with a large enough effect in the signal ratio in the repeat runs, not every such curve was filed as active; the % refers to the signal ratio). The method in brief:
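A low-serum medium (0.5% dialyzed FBS) holding 2,000 HRE-bla ME-180 cells per well is preincubated for 5 hrs, dosed with compounds by pintool, and kept a further 17 hrs at 37C, 5% CO2 before CCF4-AM FRET detection of beta-lactamase.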

The nature of experiment [11]: qHTS assay to identify small molecule agonists of H2AX - cell viability counter screen (AID 1224847; calls by dose curve; also: top concentration of the series differs between compounds; nearly all actives have a fitted effect of over 30% in size). The method in brief:
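Wild-type CHO-K1 cells (10% FBS medium) were plated overnight at 37C, exposed to compounds at 15 concentrations for 3 hr at 37C (0.76% DMSO final), and viability was read as CellTiter-Glo luminescence after 30 min at room temperature.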

The nature of experiment [12]: qHTS assay to identify small molecule antagonists of the estrogen related receptor (ERR) signaling pathway from Tox21 library (AID 1224848). Also: nearly all actives have a fitted effect of over 50% in size. Summed up:
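Luminescent reporter read-out (ONE-Glo) from NTP's ERR cell line after 18 h treatment at 37 C with DMSO-dissolved Tox21 compounds; cells pre-plated 6 h beforehand at 2,000 per well.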

Experiment [13] in a line: qHTS assay to identify small molecule agonists of the estrogen related receptor (ERR) signaling pathway from Tox21 library (AID 1224849; calls by dose curve; also: nearly all actives have a fitted effect of over 15% in size). Conditions: ERR reporter cell line, ONE-Glo luciferase, 18 h. The method in brief: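 Screening used an NTP-provided ERR luciferase cell line. Compounds in DMSO were added 6 h after seeding and left 18 h at 37 C before a 30 min ONE-Glo step and luminescence reading.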

Experiment [14] in a line: qHTS RealTime-Glo MT Cell Viability Assay in HepG2 cells - 24 hour (AID 1224867). Also: nearly all actives have a fitted effect of over 50% in size. Summed up: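 Cells + NanoLuc/prosubstrate dispensed (600 cells/well) → 5 h at 37 C/5% CO2 → compounds in DMSO transferred → 40 h incubation at 37 C, luminescence read at 0, 8, 16, 24, 32, 40 h.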
Experiment [15] can be described thus: qHTS RealTime-Glo MT Cell Viability Assay in HEK293 cells - 32 hour (AID 1224868). Summed up:
(§1)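 Tox21 10K qHTS, HEK293, 600 cells/well, RealTime-Glo reagent co-dispensed with cells; 5 h preincubation, compound by pintool, 37 C, luminescence at 0–40 h.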

Experiment [16] in a line: A CellTox Green Cytotoxicity Assay to monitor cytotoxicity in HEK293 cells - 0 hour (AID 1224869). Also: nearly all actives have a fitted effect of over 50% in size. The method in brief: (§2)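 Fluorescence intensity, read at 0, 8, 16, 24, 32 and 40 h of compound treatment, reflected dye binding to DNA of dead HEK293 cells; compounds (23 nL, DMSO) were added 5 h after plating cells with reagent.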
Experiment [17] is described as follows: qHTS RealTime-Glo MT Cell Viability Assay in HepG2 cells - 40 hour (AID 1224870). Also: nearly all actives have a fitted effect of over 50% in size. The method in brief: (§3)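 HepG2 cells (600/well) mixed with RealTime-Glo MT reagent, settled 5 h at 37 C/5% CO2 before compound addition. Nonlytic NanoLuc luminescence from viable-cell prosubstrate reduction read repeatedly during 40 h treatment at 37 C.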
Experiment [18] is described as follows: A CellTox Green Cytotoxicity Assay to monitor cytotoxicity in HEK293 cells - 40 hour (AID 1224871). Also: nearly all actives have a fitted effect of over 45% in size. The method in brief:
as §2

A short description of experiment [19]: qHTS RealTime-Glo MT Cell Viability Assay in HEK293 cells - 16 hour (AID 1224872). The method in brief:
as §1

Experiment [20] in a line: qHTS RealTime-Glo MT Cell Viability Assay in HepG2 cells - 8 hour (AID 1224873). Also: nearly all actives have a fitted effect of over 55% in size. The method in brief: as §3

Where “and” joins values, the source holds several entries; their conditions need not be identical. Identical values can stand only once. Records with an inconclusive call do not appear. Where a structure was tested more than once in an assay, its records may differ in their call. Calls of active or inactive are those of the source. Unless noted, calls follow the shape of the dose curve; as a rule, active = well fitted curve in the direction sought with a large enough effect in the repeat runs; inconclusive = weak or mixed curves; inactive = no such curve, though single readings can be large; an effect the other way counts as inactive or inconclusive.
% is scaled to controls: 0 for no effect and ±100 for the full control effect.

Chain of Nuclear receptor subfamily 1 group I member 3 (Homo sapiens) (Q14994 whole entry, looked up): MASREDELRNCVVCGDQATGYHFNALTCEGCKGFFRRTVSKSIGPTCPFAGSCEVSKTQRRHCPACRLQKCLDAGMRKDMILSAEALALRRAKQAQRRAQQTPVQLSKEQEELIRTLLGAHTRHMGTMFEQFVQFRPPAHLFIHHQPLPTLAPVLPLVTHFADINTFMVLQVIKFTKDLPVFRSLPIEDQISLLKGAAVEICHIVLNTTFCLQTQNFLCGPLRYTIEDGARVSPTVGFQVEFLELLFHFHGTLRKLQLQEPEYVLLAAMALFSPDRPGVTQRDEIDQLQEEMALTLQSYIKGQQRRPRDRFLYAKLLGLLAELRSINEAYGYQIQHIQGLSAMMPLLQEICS

As for `Nc1ccccc1C(=O)O`, the Potency result in experiment [1], in experiment [2], in experiment [3], in experiment [4], in [5] and in [7] was “inactive” each time. Moreover, the Potency result in [8], in [9], in experiment [11], in experiment [12], in experiment [15] and in experiment [16] was “inactive” throughout. Moreover, the Potency result in experiment [18] was “inactive”. The outcome in experiment [6], in experiment [10], in [14], in [17], in [19] and in experiment [20] was inactive. Besides, the activity change, positive = activation in [13] (at 42.5 µM (top of the series)) was 5.44% (inactive); in experiment [13] (at 92.4 µM (top of the series)) it was 6.82% (inactive).

For the compound `NCC(O)c1ccc(O)cc1` (stereo unspecified), the Potency result in experiment [1], in experiment [2], in experiment [3], in [4], in [7] and in experiment [8] was “inactive” throughout. Further, the Potency result in experiment [9], in experiment [11], in experiment [15], in experiment [16] and in experiment [18] was “inactive” throughout. Also, the result in experiment [14], in experiment [17], in experiment [19] and in experiment [20] was inactive.

In the case of `CC(C)=C[C@@H]1[C@@H](C(=O)OCc2coc(Cc3ccccc3)c2)C1(C)C`, the Potency entry in experiment [1], in experiment [2], in experiment [4], in experiment [7], in experiment [8] and in [9] was “inactive” throughout. Moreover, the Potency entry in experiment [11], in experiment [15], in [16] and in experiment [18] was “inactive” each time. Moreover, the Potency in experiment [3] was 17.2 µM (active) and inactive. Also, the outcome in [10], in experiment [14], in experiment [17], in experiment [19] and in experiment [20] was inactive.

For the compound `O=C1CCCN1`, the Potency entry in experiment [1], in experiment [2], in experiment [3], in [4], in [7] and in experiment [8] was “inactive” each time. Moreover, the Potency entry in experiment [9], in experiment [11], in [15], in experiment [16] and in experiment [18] was “inactive” throughout. The compound was called inactive in [10], in experiment [14], in experiment [17], in [19] and in [20].

On to `O=c1[nH]c(=O)[nH]c(=O)[nH]1`, for which the Potency entry in [1], in experiment [2], in experiment [3], in experiment [4], in experiment [5] and in [7] was “inactive” throughout. For the same compound, the Potency result in experiment [8], in [9], in [11], in [12], in [15] and in experiment [16] was “inactive” throughout. For the same compound, in experiment [18], the Potency result was “inactive”. Moreover, the compound was classed as inactive in experiment [6], in [10], in experiment [14], in experiment [19] and in [20]. The activity change, positive = activation in [13] (at 92.4 µM (top of the series)) was 1.86% (inactive) and -0.392% (inactive).

Consider `Cc1ccc([N+](=O)[O-])cc1C`, for which the Potency result in experiment [1], in experiment [2], in [3], in [4], in experiment [7] and in experiment [8] was “inactive” in each case. Also, the Potency entry in experiment [9], in experiment [11], in experiment [15], in experiment [16] and in [18] was “inactive” in each case. Besides, the result in [10], in experiment [14], in experiment [19] and in experiment [20] was inactive.

As to `CN(N=O)c1ccccc1`, the Potency entry in experiment [1], in [2], in experiment [3], in experiment [4], in [5] and in experiment [7] was “inactive” throughout. Further, the Potency result in [8], in experiment [9], in [11], in experiment [12], in experiment [15] and in [16] was “inactive” throughout. Further, the Potency entry in [18] is “inactive”. Besides, the compound was classed as inactive in experiment [6], in [10], in experiment [14], in experiment [19] and in [20]. Also, in experiment [13] (at 92.4 µM (top of the series)), the activity change, positive = activation is 0% (inactive) and 7.25% (inactive).

These data come from PubChem BioAssay (Tox21).
